Laboratory results as given in PubChem BioAssay AID2284161 (EPA ToxCast).
Calls of active or inactive are those of the source. Rule for the calls: active = hit-call score of the fitted dose curve at least 0.9, where 1 is the maximum; inactive = score below 0.9.

target: human Serotonin Receptor 5-HT6 Agonism, HTR6 (gene 3362) (UniProt P50406); test: ERF_FR_GPCR_hHTR6: Eurofins (ERF) G Protein-Coupled Receptor (GPCR) Radioligand Binding LeadHunter Assay for human Serotonin Receptor 5-HT6 Agonism
Procedure: ERF_FR_GPCR_hHTR6 is a biochemical, single-readout assay that uses extracted gene-proteins in a cell-free assay. Measurements were taken 2 hour after chemical dosing in a 96-well plate. See 5-HT6 Human Serotonin GPCR Binding (Agonist Radioligand) Assay, Cerep.ERF_FR_GPCR_hHTR6 is an assay component calculated from the ERF_FR_GPCR_hHTR6 assay. It is designed to measure radioligand binding using a type of binding reporter as detected by scintillation counting with radiometry technology.Data from the assay component ERF_FR_GPCR_hHTR6 was analyzed at the assay endpoint, ERF_FR_GPCR_hHTR6, in the positive analysis fitting direction relative to DMSO as the negative control and baseline of activity. Using a type of binding reporter, gain-of-signal activity can be used to understand changes in binding as they relate to gene HTR6. To generalize the intended target to other relatable targets, this assay endpoint is annotated to the gpcr intended target family, where the subfamily is serotonin.
Human cells are incubated for 120 minutes at 37 C with [3H]LSD ligand (2 nM) and serotonin as control inhibitor. Test Sample Requirements: Minimum for 1) Screen: 60 ul of 10 mM stock -OR- 1 mg (pre-weighed) for 10 uM final testing. 2) Dose Response: 90 ul of 10 mM stock -OR- 1 mg (pre-weighed) for a top concentration at 10 uM.

human Serotonin Receptor 5-HT6 Agonism, HTR6 (gene 3362), sequence (P50406 whole entry, looked up): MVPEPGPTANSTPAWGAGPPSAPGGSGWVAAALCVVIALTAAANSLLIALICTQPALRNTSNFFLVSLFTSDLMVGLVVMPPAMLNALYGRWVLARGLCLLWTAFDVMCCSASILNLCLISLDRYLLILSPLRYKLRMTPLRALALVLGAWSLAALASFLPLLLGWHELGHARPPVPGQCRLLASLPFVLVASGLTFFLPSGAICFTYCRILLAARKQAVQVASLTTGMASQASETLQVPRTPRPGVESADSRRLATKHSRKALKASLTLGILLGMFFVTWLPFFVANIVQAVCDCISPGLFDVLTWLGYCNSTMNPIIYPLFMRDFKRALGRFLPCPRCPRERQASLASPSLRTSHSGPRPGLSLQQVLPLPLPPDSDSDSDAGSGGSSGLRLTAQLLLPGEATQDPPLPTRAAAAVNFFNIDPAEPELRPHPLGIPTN

Row | SMILES | AC50
1 | O=C(/C=C/c1ccc(O)cc1)CC(=O)/C=C/c1ccc(O)cc1 | 2700 nM (active)
